# Reference: PubChem BioAssay AID1259415 (National Center for Advancing Translational Sciences (NCATS), 2018)
# Out of some 410,000 compounds screened, about 18,000 (4.4%) were called active. Inconclusive results (about 7%) are left out. For the sample, actives were picked, then their nearest neighbours and some compounds at random. Unmarked numbers belong to inactive results. No stated cut-off is given here; in the data, active means activity change below about -60%; inconclusive means no clear call, values can overlap the other calls; inactive means above about -39%.
# Experiment: qHTS Assay for inhibitors of the human cytomegalovirus (HCMV)
# Details: HFF cells, HCMV-luciferase reporter, 72 h; at 57.5 µM; hits give low values
# In short: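 Inhibition of viral replication was scored as loss of reporter luminescence in HFFs infected with HCMV-luciferase (MOI 1 PFU/cell) for 72 h; compounds tested at 2 doses, normalized to buffer and Salinomycin controls.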
# On the % scale 0 is the no-effect control and ±100 the full control effect.
row,SMILES,"activity change, negative = inhibition"
1,CCOC(=O)c1c(S(=O)(=O)N2CCC(C(=O)NCc3ccccc3OC)CC2)c(C)n(C)c1C,9.09%
2,Cc1ccc(Cl)cc1NC(=O)/C(C#N)=C\c1cn(Cc2ccc(F)cc2)c2ccccc12,-6.14%
3,COc1ccc(C(=O)N(Cc2ccccc2)c2ccc(C)cc2)cc1S(=O)(=O)N1CCOCC1,-15.2%
4,COc1cccc(CNCCc2c[nH]c3ccccc23)c1OCc1ccccc1F,-99.3% (active)
5,Cc1ccc2cccc(NC(=O)c3ccc(OC(C)C)cc3)c2n1,9.69%
6,Cc1nnc(SCC(=O)NCc2ccccc2Cl)c2nn(-c3ccccc3)c(C)c12,-12.6%
7,CC(C)(C)OC(=O)N1CCC(c2c(C(=O)N3CCc4ccccc4C3)cnn2-c2ccc(F)cc2)CC1,6.95%
8,Cc1ccc(C)c(N2CCN(Cc3nnc(-c4ccccc4)o3)CC2)c1,27.7%
9,COc1ccc(-c2csc(NC(=O)c3ccc(N4C(=O)CCC4=O)cc3)n2)cc1OC,-70.7% (active)
10,CC(NC(=O)c1cccc(S(=O)(=O)N2CCc3ccccc3C2)c1)c1ccco1 (configuration not stated),-21.6%
11,Cc1ccccc1NC(=O)Cn1c(=O)n(Cc2ccco2)c(=O)c2ccc(C(=O)NC3CCCC3)cc21,36.1%
12,N#Cc1ccc(-c2cccs2)nc1SCc1ccc(Br)cc1,5.81%
13,CC1CCC(NS(=O)(=O)c2ccc3c(c2)CC(=O)N3)CC1 (configuration not stated),23.2%
14,Cc1ccc(S(=O)(=O)CC(=O)Nc2c(C)n(C)n(-c3ccccc3)c2=O)cc1,10.8%
15,CC(=O)c1ccc(NC(=O)C2CCN(S(=O)(=O)c3c(C)noc3/C=C/c3ccc(C)cc3)CC2)cc1,8.22%
16,O=C(c1cnn(-c2ccc(F)cc2)c1-n1cccc1)N1CCN(c2ccc(F)cc2)CC1,-8.43%
17,CCC[C@H]1CCCC/C=C\CCCC(=O)OCCN1C(=O)OC(C)(C)C,-71.3% (active)
18,Cc1ccc2nc(/C(C#N)=C/c3ccccc3F)[nH]c2c1,206%
19,Cn1nnnc1SCCCNCc1ccc(Cl)cc1,5.82%
20,CCOC(=O)/C(=C\c1ccc([N+](=O)[O-])cc1)C(=O)c1cc(C(C)=O)c(Nc2ccccc2)s1,-106% (active)
21,COc1ccc2c(Cl)c(-c3nnco3)sc2c1,-7.84%
22,Cc1cc2oc(=O)cc(CN(C)Cc3ccc(OC(F)F)cc3)c2cc1Cl,26.8%
23,COc1cccc(N2CCN(CC(=O)Nc3ccnn3C3CCCC3)CC2)c1,-60.5% (active)

row,SMILES,"activity change, negative = inhibition"
1,COc1cc(C(=O)Nc2ccc(OCc3cc(=O)n4cc(C)sc4n3)cc2)cc(OC)c1OC,13.1%
2,CC(C)(C)N1C(=O)c2c(C(=O)OCc3ccccc3)[nH]c(-c3ccccc3)c2C1=O,-12.2%
3,O=C(NC1CCCCC1)c1ccc2c(c1)N(Cc1ccc(Cl)cc1)C(=O)c1ccccc1S2=O (configuration not stated),8.53%
4,CCOC(=O)CCC(=O)OCC(=O)NC(C)C1CC2CCC1C2 (configuration not stated),-99.5% (active)
5,O=C(CCc1nnc2ccc(NCCCN3CCCC3=O)nn12)NCc1ccccc1Cl,0% (active)
6,CCCN(CCC)C(=O)Cn1c(=O)n(-c2ccc(Cl)cc2)c(=O)c2c3c(sc21)CCCCC3,7.98%
7,O=C(O)c1ccc(OCC2CCCO2)cc1 (configuration not stated),63.5%
8,CCN1C(=O)c2ccccc2Sc2ccc(NC(=O)Cc3ccc(OC)cc3)cc21,11.2%
9,COc1cc(OC)c(N(C)C(=O)c2cc3c(=O)oc4ccccc4c3s2)cc1Cl,-8.12%
10,CCOc1cc(C(=O)NCCc2csc3nc(-c4ccc(C)cc4)nn23)cc(OCC)c1OCC,-29.1%
11,CCOc1ccccc1CN1CCN(C2CCC2)CC1CCO (configuration not stated),-93.5% (active)
12,Cc1ccc(O)c(NC(=O)CCS(=O)(=O)c2nc(-c3ccc4c(c3)OCO4)cc(C(F)(F)F)n2)c1,14.6%
13,COc1cccc(-c2nc(CS(=O)(=O)CC(=O)N3CCN(c4cc(C)ccc4C)CC3)c(C)o2)c1,-75.7% (active)
14,CCn1cc(CN2CCC(C(=O)Nc3cccc(-c4cccc(Cl)c4)c3)CC2)cn1,-97.6% (active)
15,COc1ccccc1CCNS(=O)(=O)c1cn(C)nc1C,-2.46%
16,CCc1ccc(CN(Cc2ccco2)C(=O)COc2ccc(Cl)c(C)c2)cc1,-9.02%
17,Cc1ccoc1C(=O)Nc1cccc(Oc2ccccc2)c1,16.8%
18,O=C(COc1ccc(Cl)cc1)Nc1ccc(-c2nc3cc(Cl)ccc3o2)c(O)c1,71.6%
19,Cc1ccc(C(=O)NC2CCCC(C)C2C)cc1S(=O)(=O)N1CCCCC1 (configuration not stated),-22.8%
20,O=C(NCc1ccccc1)c1cc(-c2cccc(Cl)c2)on1,21.7%
21,CCN(C(=O)Cn1c(=O)nc(-c2ccccc2)c2cc(Cl)ccc21)c1cccc(C)c1,-20.1%
22,Cc1ccsc1C(=O)NNC(=O)COc1ccc(Br)cc1,-16.1%
23,Cc1ccc(CN2CCC(CNC(=O)c3cnn(-c4ccccc4Cl)c3C3CCN(C(=O)OC(C)(C)C)CC3)CC2)cc1,-65.8% (active)

row,SMILES,"activity change, negative = inhibition"
1,O=C(NC1(C(F)(F)F)NC(=O)N(Cc2cccnc2)C1=O)c1ccccc1Cl (configuration not stated),-16%
2,Cc1ccc(C(=O)Nc2nc(-c3ccccc3)ns2)cc1,27%
3,COc1ccc(C2NC(=S)NC3=C2CCc2ccccc23)cc1OC (configuration not stated),-13.4%
4,COc1ccc(/C=C/C(=O)Nc2c(C)nn(C)c2C)cc1COc1ccc(Br)cc1,-35.2%
5,O=C(CNC(=O)c1ccco1)OCC(=O)c1ccccc1,49.6%
6,Cc1ccsc1C1C(C#N)=C(N)OC2=C1C(=O)CC(C)C2 (configuration not stated),68.7%
7,O=C(Nc1ccc(OC(F)(F)F)cc1)c1cc2c(=O)n3ccccc3nc2s1,-5.91%
8,O=C1C(C=NCC2CCCO2)=C(O)c2ccccc21 (configuration not stated),69.7%
9,O=C(CCl)Nc1ccc(Sc2ccc(NC(=O)CCl)cc2)cc1,-97.1% (active)
10,O=C(/C=C/c1cccc([N+](=O)[O-])c1)NCCSCc1ccco1,-19.7%
11,CCOc1ccccc1N(CC(=O)NC1CCCCC1)C(=O)CCCC(=O)Nc1ccccn1,-7.08%
12,Cc1ccc2nc(NC(=O)c3nc(SCc4ccccc4F)ncc3Cl)sc2c1,16.7%
13,CCOc1ccc(OCC)c(NC(=O)c2c(C)nn(-c3ccccc3)c2-n2cccc2)c1,-28.6%
14,CCCn1c(N)c(C(=O)CSc2nc3ccccc3c(=O)n2-c2ccc(OC)cc2)c(=O)[nH]c1=O,-29.3%
15,CN(C)S(=O)(=O)c1cc(C(=O)N2CCC(C(=O)O)(c3ccccc3)CC2)ccc1Cl,14.8%
16,Cc1nn(CCOc2ccccc2)c(=O)n1-c1ccccc1F,69.3%
17,O=C1c2cccc3cccc(c23)N1CN1CCN(c2ccccn2)CC1,16%
18,COc1ccc(NC(=O)CSc2nccn2C2CCCC2)cc1OC,-35.1%
19,Cc1cccn2c(=O)c3cc(C(=O)NC(C)c4ccccc4)c(=N)n(CCCO)c3nc12 (configuration not stated),-15.1%
20,Cc1nc(/N=C(\N)NC(=O)NC2CCCCC2)nc2ccccc12,-84.3% (active)
21,COc1ccc(CC(=O)N2CC3ON=C(c4c(F)cccc4Cl)C3C2)cc1OC (configuration not stated),-61.7% (active)
22,O=C(NN1C(=O)C2C3C=CC(O3)C2C1=O)c1ccncc1 (configuration not stated),-8.47%
23,O=C(NCc1ccco1)c1ccc([N+](=O)[O-])cc1Cl,-4.15%

row,SMILES,"activity change, negative = inhibition"
1,Cc1ccc(C(=O)C(=S)N2CCOCC2)cc1,6.2%
2,Cc1ccc2c(c1)N(C(=O)CCC(=O)NCc1ccccc1F)CC(C)O2 (configuration not stated),8.23%
3,CCCS(=O)(=O)c1c(Nc2ccccc2C)sc(C(=O)c2ccccc2)c1N,16.8%
4,Cn1nccc1C(=O)NC1CCCc2c1cnn2-c1ccc(F)cc1F (configuration not stated),-81.5% (active)
5,COc1ccccc1CNC(=O)c1ccc(CS(=O)c2ccccc2Cl)o1 (configuration not stated),9.25%
6,CCOC(=O)c1ccc(-c2ccc(/C=C(\C#N)C(=O)Nc3ccc(C)cc3)o2)cc1,31.4%
7,COc1ccc(C)cc1N(C)C(=O)c1c(C)oc2ncnc(N3CCOCC3)c12,-37.3%
8,CN(C)Cc1c(O)ccc2c(=O)c(-c3ccccc3Cl)coc12,14.6%
9,Cc1cc(Br)ccc1NC(=O)Cn1cnc2sc(C)c(S(=O)(=O)N3CCN(C)CC3)c2c1=O,0.161%
10,CSc1ncc(C(=O)NCc2ccccc2Cl)c(C(F)(F)F)n1,-2.41%
11,CCn1c(SCC(=O)NC2CC2)nnc1-c1ccncc1,56.4%
12,CCc1ccccc1NC(=O)c1ccc2nc(CCc3ccccc3)oc2c1,30%
13,Cc1oc(-c2ccccc2F)nc1CN1CCC(C(=O)NCCc2ccc(Cl)cc2)CC1,0.215%
14,CCn1c(CN2CCC(C)CC2)nc2cc(NC(=O)c3ccccc3[N+](=O)[O-])ccc21,-37.4%
15,CCOC(=O)NN1C(=O)c2ccccc2NC1c1cccc(O)c1 (configuration not stated),-96.9% (active)
16,COC1=CC=C2[C@H]3Cc4ccc(OC)c5c4[C@@]2(CCN3C)C1O5 (some centres not stated),23.5%
17,COc1ccc(CCn2c(=N)c(C(=O)NCc3ccco3)cc3c(=O)n4cccc(C)c4nc32)cc1,-83.4% (active)
18,O=C1CSC(=O)N1CCOCCN1C(=O)CSC1=O,11.3%
19,CN(C(=O)CC(NC(=O)c1ccccc1)(c1ccccc1)c1ccccc1)c1ccccc1,-66.2% (active)
20,CCOc1ccc2[nH]c3nc(SCC(=O)NC4CCCC4)nnc3c2c1,-31.8%
21,CCOC(=O)Nc1ccc2c(c1)N(C(=O)CCCl)c1ccccc1[S@]2=O,-102% (active)
22,O=C(/C=C/c1cccs1)c1cc(Cl)ccc1OC(=O)N1CCOCC1,-92.8% (active)
23,COc1cccc(OCCn2c(-c3ccc(Br)cc3)nc3ccccc3c2=O)c1,43%
